From PubChem BioAssay AID588726 (The Scripps Research Institute Molecular Screening Center, 2011) come the findings set out here.

SMILES strings stand for the structures. About 8,200 (2.3%) of roughly 360,000 compounds were called active. The list comes from a sample in which actives are over-represented; it also holds similar structures and randomly drawn compounds. Values without a mark were called inactive. Cut-off read from the data, not from the text of the source: active = inhibition above about 27%; inactive = the rest.

A word on the inhibition: it is the drop in the measured response relative to a control, in per cent.

The target in this assay is Fructose-bisphosphate aldolase (Mycobacterium tuberculosis (strain ATCC 25618 / H37Rv)) (UniProt P9WQA3). The experiment in a line: Mtb FBA enzyme inhibitors, primary screen, biochemical, fluorescence, strain H37Rv (AID 588726).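 Note: 0% = vehicle and 100% = reference inhibitor.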 Particulars: purified M. tuberculosis FBA, fluorescence read-out, at 1 µM, active compounds read high.
Fructose-bisphosphate aldolase (Mycobacterium tuberculosis (strain ATCC 25618 / H37Rv)), sequence (P9WQA3 whole entry, looked up): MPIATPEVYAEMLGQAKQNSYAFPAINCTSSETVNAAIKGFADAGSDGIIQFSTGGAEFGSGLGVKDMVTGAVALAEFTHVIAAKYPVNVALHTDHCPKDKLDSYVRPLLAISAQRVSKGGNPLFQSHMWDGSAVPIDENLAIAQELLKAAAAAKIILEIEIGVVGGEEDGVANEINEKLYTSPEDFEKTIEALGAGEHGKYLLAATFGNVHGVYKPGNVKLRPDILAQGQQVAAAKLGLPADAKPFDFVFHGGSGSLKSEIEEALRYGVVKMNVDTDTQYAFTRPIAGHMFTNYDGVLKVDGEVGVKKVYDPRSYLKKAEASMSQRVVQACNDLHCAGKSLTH
With `Cc1ccc(C2=Nc3c(ccc4ccccc34)C(c3ccncc3)=NN2)cc1`, the inhibition was 1.27%.

Regarding `CCCCC(=O)Nc1ccc2c(c1)C(=O)NC2=O`, the inhibition is 42.1% (active).

Take `COc1ccc(CC(N)c2csc(NC(=O)Nc3ccc(C(C)C)cc3)n2)cc1` (stereo not drawn): the inhibition was -1.36%.

As to `Cc1ccc(SCC(=O)NNC(=O)c2ccc(S(C)(=O)=O)cc2)cc1`, the inhibition was 0.63%.

In the case of `Cc1ccc(NC(=O)CN(C)C(=O)COC(=O)C(C)(C)Oc2ccc(Cl)cc2)cc1`, the inhibition is 2.5%.

On to `Clc1cccc(-c2nc3nc4ccccc4nc3n2Cc2ccco2)c1`, for which the inhibition was 17.8%.

Consider `COc1ccc2c3c(c(=O)oc2c1OCC(=O)C(C)(C)C)CCCC3`, for which the inhibition is 63.3% (active).

In the case of `COC(=O)C1NN=C(C(=O)c2ccc(Br)cc2)C1c1cccc(Br)c1` (stereo not drawn), the inhibition is -2.34%.

Turning to `Cc1ccc2c(CN3CCN(S(=O)(=O)c4ccccc4C(F)(F)F)CC3)cc(=O)oc2c1`, the inhibition was 2.71%.

As to `O=S(=O)(NCCSc1ccccn1)c1ccc(Cl)cc1`, the inhibition was -1.18%.

Turning to `OC(COCCC12CC3CC(CC(C3)C1)C2)CN1CCCCC1` (stereo not drawn), the inhibition was -2.2%.

As to `Cc1cc(C)cc(OCC(=O)NNC(=O)c2cc3ccccc3oc2=O)c1`, the inhibition was 1.86%.

`CCCCn1c(SCc2ncc(-c3ccccc3)o2)nc2cc(S(N)(=O)=O)ccc21`: the inhibition was -3.35%.

`Cc1ccc2nc(-c3ccc(Br)cc3)cn2c1`: the inhibition is 4.66%.

As for `Cc1ccc2nc(NCCCNC(=O)c3cnccn3)c(C#N)cc2c1`, the inhibition was 22.9%.

As for `O=C1c2ccccc2NC(c2ccccn2)N1NS(=O)(=O)c1ccccc1` (stereo not drawn), the inhibition was 11.3%.

As for `COc1ccc2c(C)c(CCC(=O)NC3CC3)c(=O)oc2c1C`, the inhibition was 162% (active).

`N#Cc1ccc(OCc2nnc(-c3ccc([N+](=O)[O-])cc3)o2)cc1`: the inhibition was 0.59%.

Regarding `C[C@@H]1CN([C@@H](C)CO)C(=O)CCCn2nncc2CO[C@@H]1CN(C)S(=O)(=O)c1ccc(-c2ccccc2)cc1`, the inhibition is -2.99%.

Regarding `O=C(CCCCCn1c(=S)[nH]c2ccsc2c1=O)NC1CCCCC1`, the inhibition was 3.56%.

On to `CC(C)(C)n1nnc(CCc2nnn(C(C)(C)C)n2)n1`, for which the inhibition is 2.81%.

As for `CC(=O)N1CCSc2ccc(S(=O)(=O)N3CCC(C)CC3)cc21`, the inhibition is 3.62%.

`COc1ccc(-c2ccc(C(=O)NC(C)C)c3occc23)c(C)c1`: the inhibition was 69.8% (active).

For `Cc1nc2ccc(NC(=O)N3CCC(c4ccccc4)C3)cc2nc1C` (stereo not drawn), the inhibition is 72.4% (active).

Take `CCOC(=O)c1cc(C(C)C)sc1NC(=O)COC(=O)c1nccnc1N`: the inhibition was 55.2% (active).

Turning to `CCCN(C(=O)COC(=O)CNS(=O)(=O)c1ccc(NC(C)=O)cc1)C1CCS(=O)(=O)C1` (stereo not drawn), the inhibition was 1.9%.

Consider `O=C(Nc1ccc(F)c([N+](=O)[O-])c1)C1CC(=O)N(Cc2ccccc2)C1` (stereo not drawn), for which the inhibition is -0.61%.

Turning to `Cc1cc(C)c2c(Cn3ccnc3)cc(=O)oc2c1`, the inhibition is 0%.

As to `Cc1cccc(-n2cc(CN3CCN(C(=O)c4ncn[nH]4)CC3)c(-c3cccc(F)c3)n2)c1`, the inhibition was -3.35%.

With `COC(=O)Cc1c(C)c2ccc(OCC(=O)NCc3ccc4c(c3)OCO4)cc2oc1=O`, the inhibition is 12%.

Take `CCCN1C2=C(C(=O)CCC2)C(c2ccc(O)c(Br)c2)C2=C1CCCC2=O`: the inhibition is -1.2%.

With `COc1cccc(Cn2cnc3c([N+](=O)[O-])c(C)c(C)cc32)c1`, the inhibition was -3.25%.

Consider `COc1cccc2oc(CCc3ccccc3)cc(=O)c12`, for which the inhibition was 33.4% (active).

Turning to `CC(=O)NC(NC(=S)Nc1c(C)n(C)n(-c2ccccc2)c1=O)C(Cl)(Cl)Cl` (stereo not drawn), the inhibition is 4.91%.

As for `N#CC1(Nc2ccc(-c3ccc(Cl)cc3)cc2)CCCC1`, the inhibition was -1.27%.

In the case of `O=C(N=C1SC2CS(=O)(=O)CC2N1c1cc(Cl)ccc1Cl)C1CC1` (stereo not drawn), the inhibition was 0.93%.

Turning to `O=C(COC(=O)c1ccc(S(=O)(=O)N2CCCCCC2)cc1)Nc1ccccc1C(F)(F)F`, the inhibition was 4.5%.

`CSc1nnc(-c2ccc(C(F)(F)F)cn2)o1`: the inhibition was 7.82%.
